Shown are actives, neighbours in structure and some others; about 19% of the full set was active somewhere.
Cycloheximide cs = Cycloheximide Counterscreen for Small Molecule Inhibitors of Shiga Toxin; 300,000 tested, 12% active; max response, %; cell reporter, cycloheximide protein synthesis inhibition counterscreen; AID 2314, 2010; in the data active = max response mostly above about 13%, no sharp cut-off; inactive = mostly below about 14%; also: read at 38.3 µM for the half of the compounds with a filed dose
Pf growth 96h = Primary qHTS for delayed death inhibitors of the malarial parasite plastid, 96 hour incubation; P. falciparum luciferase reporter growth, 96 h; Potency, µM (titrated, usually from 28.7 µM), most hits filed as inhibitors; 320,000 tested, 6.9% active
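Parasite growth measured via integrated firefly luciferase reporter in P. falciparum. Infected erythrocytes at 2% hematocrit, 0.05% parasitemia final were treated 96 hours at 37 C under 5% CO2, and luminescence was read.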
Pf growth 48h = Primary qHTS for delayed death inhibitors of the malarial parasite plastid, 48 hour incubation | P. falciparum luciferase growth in erythrocytes, 48 h | Potency, µM (doses to about 28.7 µM), actives largely listed as inhibitors | 310,000 tested, 5.9% active
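A one-generation exposure of luciferase-tagged malaria parasites in RPMI 1640/Albumax erythrocyte culture, 37 C and 5% CO2. Inhibition is inferred from decreased luminescence after adding detection reagent.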
Shiga inhibitor = A qHTS for Small Molecule Inhibitors of Shiga Toxin; inhibition, % at 38.7 µM; Vero cells, Shiga toxin protein synthesis inhibition reporter; AID 2315, 2010; 290,000 tested, 9.2% active; in the data active = inhibition mostly above about 28%, no sharp cut-off; inactive = mostly below about 43%
Lassa entry inh = qHTS for Inhibitors of binding or entry into cells for Lassa Virus. Lassa virus pseudotype entry inhibition, cell reporter. Potency, µM (titrated, usually from 37.9 µM), usual class: inhibitors. 300,000 tested, 1.2% active. AID 540256, 2011; calls by dose curve; tested in HEK293 cells; also: nearly all actives have a fitted effect of over 50% in size
Marburg entry inh = qHTS for inhibitors of binding or entry into cells for Marburg Virus | Marburg virus pseudotyped entry inhibition, cell reporter | 300,000 tested, 1.8% active | Potency, µM (doses to about 37.8 µM), most hits filed as inhibitors | AID 540276, 2011; calls by dose curve; tested in HEK293 cells
Large screens that a line does not name were inactive. Unless noted, calls follow the shape of the dose curve; as a rule, active = well fitted inhibition curve with a large enough effect; inconclusive = small, poorly fitted or top-dose-only effect, or another doubt; inactive = no such curve, though single readings can be large or run the other way.

Cc1ccc(-c2nc(Nc3cccc(O)c3)c3ccccc3n2)cc1	Pf growth 96h inconclusive (no result: Lassa entry inh, Marburg entry inh)
CCN1CCN(Cc2c(O)ccc3c2O/C(=C\C=C\c2ccccc2)C3=O)CC1	Cycloheximide cs 33, Pf growth 96h inconclusive, Pf growth 48h 1.7µM, Lassa entry inh inconclusive, Marburg entry inh inconclusive
Cn1nnc2c(NCCc3ccccc3)ncnc21	none (no result: Cycloheximide cs, Pf growth 96h, Pf growth 48h, Shiga inhibitor, Marburg entry inh)
CC(=O)N/C(=N\c1nc(C)cc(C)n1)Nc1ccc2ccccc2c1	Cycloheximide cs 40, Shiga inhibitor 125
CCOC(=O)C1=C(C)N(C)C(=O)NC1c1ccccc1OC (centres undefined)	none (no result: Pf growth 96h)
Cc1cc(CN(C)C(=O)c2ccc3nc(Cc4ccccc4F)oc3c2)n[nH]1	none
CCN1CCN(c2nc3ccccc3nc2C(C#N)C(=O)OC2CCCCC2)CC1 (centres undefined)	Pf growth 96h inconclusive, Pf growth 48h inconclusive, Lassa entry inh inconclusive, Marburg entry inh inconclusive
Cc1[nH]c(=S)[nH]c(=O)c1Cc1ccccc1	Pf growth 96h 13µM
Cc1ccccc1CN(c1ccc(C(=O)N2CCc3ccccc3C2)cc1)S(C)(=O)=O	Pf growth 96h inconclusive, Pf growth 48h inconclusive, Marburg entry inh inconclusive
CC(=C/c1ccccc1)/C=N/NC(=O)c1cnccn1	Cycloheximide cs 30, Shiga inhibitor 51, Lassa entry inh inconclusive, Marburg entry inh inconclusive (no result: Pf growth 48h)
CCOC(=O)N1CCN(Cc2nc(N)nc(Nc3ccc(Oc4ccccc4)cc3)n2)CC1	Cycloheximide cs 14.6, Pf growth 48h inconclusive, Lassa entry inh inconclusive, Marburg entry inh inconclusive
Cn1nc(-c2ccc(C(=O)Nc3cccc(Cl)c3)cc2)c2ccccc2c1=O	Pf growth 96h 3.3µM, Lassa entry inh inconclusive (no result: Pf growth 48h)
Cc1ccc(-c2cn(-c3ccc(SC(F)F)cc3)c3[n+]2CCC3)cc1	Pf growth 96h inconclusive, Pf growth 48h 0.37µM, Marburg entry inh inconclusive
O=c1oc2ccccc2n1CSc1nc2ccccc2s1	Cycloheximide cs 41.4, Shiga inhibitor 95.8, Marburg entry inh inconclusive
Nc1ccccc1Oc1ccc2ccccc2c1	Pf growth 96h inconclusive, Shiga inhibitor 42.5 (no result: Lassa entry inh, Marburg entry inh)
N#CC1(c2ccccc2)CCC(=NO)CC1 (centres undefined)	Pf growth 96h 1.9µM, Marburg entry inh inconclusive (no result: Pf growth 48h)
O=[N+]([O-])c1cccc(-c2ccc(C(=S)N3CCOCC3)o2)c1	Cycloheximide cs 39, Pf growth 96h inconclusive, Shiga inhibitor 72, Marburg entry inh inconclusive
COCCCn1c(C(=O)NCCC2=CCCCC2)cc2c(=O)n3ccccc3nc21	Pf growth 96h inconclusive, Pf growth 48h inconclusive
CC(C)(C)c1nc2sc3c(c2c(=O)o1)CCCC3	Marburg entry inh inconclusive (no result: Pf growth 48h)
COC(=O)C1=C(c2ccc3ccccc3c2)C[C@@H]2CC[C@H]1N2C(=O)N1CCCC1	Pf growth 96h inconclusive, Pf growth 48h 9.3µM (no result: Cycloheximide cs, Shiga inhibitor, Lassa entry inh, Marburg entry inh)
Cc1cc(C)n(CCNS(=O)(=O)c2ccccc2)n1	none
O=[N+]([O-])c1cc(-c2ccc(C(=S)N3CCOCC3)o2)ccc1Cl	Cycloheximide cs 31, Pf growth 96h inconclusive, Shiga inhibitor 55
N/C(=N\N=C\c1ccc(Br)o1)c1nonc1N	Cycloheximide cs 47, Shiga inhibitor 82 (no result: Lassa entry inh, Marburg entry inh)
Cc1cnc(C(=O)Nc2ccc3c(c2)CCC3)cn1	Cycloheximide cs 39, Shiga inhibitor 82, Lassa entry inh inconclusive, Marburg entry inh inconclusive
COC(=O)c1cc2c(-c3ccccc3)cc3ccccn3c-2c1C(=O)OC	Pf growth 96h 3.7µM, Lassa entry inh inconclusive, Marburg entry inh inconclusive (no result: Pf growth 48h)
CSc1ncc(Cl)c(C(=O)NCc2ccc(C)cc2)n1	none (no result: Cycloheximide cs, Pf growth 96h, Pf growth 48h, Shiga inhibitor)
Cc1ccc(N=C2NC(=O)/C(=C/c3cccs3)S2)cc1C	Pf growth 96h inconclusive, Lassa entry inh inconclusive, Marburg entry inh inconclusive
CN1CCN(C(=O)CN2C(=O)COc3ccc(S(=O)(=O)N4CCOCC4)cc32)CC1	Pf growth 96h 5.2µM (no result: Lassa entry inh, Marburg entry inh)
O=[N+]([O-])c1cccc(-c2ccc(C(=S)N3CCN(c4ccccc4)CC3)o2)c1	none
C/C(=N\NS(=O)(=O)c1ccc(C)c([N+](=O)[O-])c1)c1cccs1	Marburg entry inh inconclusive
O=C(c1cc2cc(Br)cc(Br)c2oc1=O)N1CCCC1	none
Cn1c(=O)c2c(nc(CN3CCN(Cc4ccccc4)CC3)n2CCN2CCOCC2)n(C)c1=O	none (no result: Pf growth 96h)
O=C1NC(=O)C(=Cc2coc3ccc(O)cc3c2=O)C(=O)N1	none (no result: Lassa entry inh, Marburg entry inh)
Cc1nc2nc(CC(=O)O)[nH]n2c(=O)c1[N+](=O)[O-]	none (no result: Lassa entry inh, Marburg entry inh)
CC(=O)N1N=C(c2ccc3ccccc3c2)OC1(C)C	Lassa entry inh inconclusive
COc1ccc(/C=C/C(=O)NC(=S)Nc2ccc(Br)cn2)cc1	Cycloheximide cs 11
CCc1nnc(NC(=O)c2ccc(S(=O)(=O)N(C)Cc3ccccc3)cc2)o1	none (no result: Lassa entry inh, Marburg entry inh)
CCN1CCN(Cc2c(O)ccc3c2O/C(=C\c2ccccc2)C3=O)CC1	Pf growth 96h 12µM, Pf growth 48h inconclusive
Cn1c(O)c(N=NC(=O)c2ccco2)c2ccccc21	Cycloheximide cs 43.9, Shiga inhibitor 144.9, Marburg entry inh inconclusive
COc1ccccc1-n1c(=O)oc2ccc(Cl)cc2c1=O	Cycloheximide cs 59, Pf growth 48h inconclusive, Shiga inhibitor 86, Lassa entry inh inconclusive, Marburg entry inh inconclusive
COc1ccc(NS(=O)(=O)c2cc(NC(=O)c3nn(C)c(=O)c4ccccc34)ccc2OC)cc1	none
Cc1cnc(C(=O)Nc2ccc(S(=O)(=O)NCC(C)C)cc2)cn1	Pf growth 96h 9.3µM, Pf growth 48h inconclusive, Marburg entry inh inconclusive
COc1ccc(/C=N/Nc2nncc3ccccc23)cc1	Cycloheximide cs 25, Lassa entry inh inconclusive, Marburg entry inh inconclusive
O=c1[nH]c(C2CCN(S(=O)(=O)c3ccc4c(c3)OCCO4)CC2)nc2c1nnn2Cc1c(F)cccc1Cl	none
COc1ccc(N2CCn3c2nc2c3c(=O)n(CCc3ccccc3)c(=O)n2C)c(OC)c1	Pf growth 96h 11.7µM (no result: Lassa entry inh)
COc1ccc(C)cc1NC(=O)C1CCN(S(=O)(=O)c2ccccc2)CC1	Pf growth 96h inconclusive (no result: Lassa entry inh, Marburg entry inh)
CN1C(=O)N(C)C(=O)C2(Cc3cc(N)ccc3N3CCN(c4ccccc4F)CC32)C1=O (centres undefined)	none (no result: Pf growth 96h, Pf growth 48h, Lassa entry inh, Marburg entry inh)
O=C(Nc1ccc(CN2CCOCC2)cc1)c1ccc(-c2cccc([N+](=O)[O-])c2)o1	Pf growth 96h 2.6µM, Pf growth 48h inconclusive (no result: Lassa entry inh, Marburg entry inh)
C(=C/c1nccc2c1[nH]c1ccccc12)/c1ccc2c(c1)OCO2	Pf growth 48h 2.9µM, Shiga inhibitor 40, Marburg entry inh inconclusive
O=C(Nc1ccccn1)c1ccc2ccccc2n1	Cycloheximide cs 66.4, Shiga inhibitor 80.7, Lassa entry inh inconclusive
N#Cc1c(Cl)nsc1NN	Cycloheximide cs 29.5, Shiga inhibitor 69.9
CC(=O)Nc1ccc(C(=O)CN2C(=O)NC3(CCCCCC3)C2=O)c(F)c1	none (no result: Cycloheximide cs, Pf growth 96h, Pf growth 48h, Shiga inhibitor)

Bioassay records (PubChem BioAssay)
